Results filed as inconclusive are left out. Active and inactive are the calls of the source. Calls come from the whole dose curve; as a rule, active = well fitted curve in the direction sought with a large enough effect; inconclusive = small, poorly fitted or top-dose-only effect, or another doubt; inactive = no such curve, though single readings can be large; an effect the other way counts as inactive or inconclusive.
Key:
HACAT = test: qHTS assay to identify novel small-molecules to repurpose for Merkel cell carcinoma treatment (AID 1296009); settings: MCC and control cell lines, CellTiter-Glo viability, 72 h; at 44.8 µM (top of the series) unless noted; note: nearly all actives have a fitted effect of over 60% in size
Procedure, shortened: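 72 hr, 37 degree celsius; NPC 8-pt / MIPE 11-pt dose response; compound pinned in DMSO; CellTiter-Glo, 10 min RT, luminescence; normalized to no-cell and DMSO controls.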

C33A = test: Primary qHTS to identify gynecologic anti-cancer compounds using libraries of approved drugs and bioactive compounds (AID 1345084); settings: Gynecologic cancer cell panel viability, ATPlite luminescence, 48 h; series mostly up to 57.5 µM; note: % is set by controls: 0 for no effect and ±100 for the full control effect; nearly all actives have a fitted effect of over 55% in size
Procedure, shortened: (§1)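 In this quantitative HTS, cell killing is estimated from loss of ATP-dependent luciferase light. Cells see five compound concentrations over a 48 h exposure.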

CAOV3 = test: as above; settings: Gynecologic cancer cell panel viability, ATPlite luminescence, 48 h; series mostly up to 57.5 µM
Procedure, shortened: as §1

CASKI = test: as above; settings: Gynecologic cancer cell panel viability, ATPlite luminescence, 48 h; series mostly up to 57.5 µM
Procedure, shortened: as §1

Es-2 = test: as above; settings: Gynecologic cancer cell panel viability, ATPlite luminescence, 48 h; series mostly up to 57.5 µM
Procedure, shortened: as §1

HeLa = test: as above; settings: Gynecologic cancer cell panel viability, ATPlite luminescence, 48 h; series mostly up to 57.5 µM
Procedure, shortened: as §1

Hek293T = test: as above; settings: Gynecologic cancer cell panel viability, ATPlite luminescence, 48 h, control line for the selectivity index; series mostly up to 57.5 µM
Procedure, shortened: as §1

JEG-3 = test: as above; settings: Gynecologic cancer cell panel viability, ATPlite luminescence, 48 h; series mostly up to 57.5 µM
Procedure, shortened: as §1

OV90 = test: as above; settings: Gynecologic cancer cell panel viability, ATPlite luminescence, 48 h; series mostly up to 57.5 µM
Procedure, shortened: as §1

PA-1 = test: as above; settings: Gynecologic cancer cell panel viability, ATPlite luminescence, 48 h; series mostly up to 57.5 µM
Procedure, shortened: as §1

SKOV3 = test: as above; settings: Gynecologic cancer cell panel viability, ATPlite luminescence, 48 h; series mostly up to 57.5 µM
Procedure, shortened: as §1

Tov-21-G = test: as above; settings: Gynecologic cancer cell panel viability, ATPlite luminescence, 48 h; series mostly up to 57.5 µM
Procedure, shortened: as §1

Tov112D = test: as above; settings: Gynecologic cancer cell panel viability, ATPlite luminescence, 48 h; series mostly up to 57.5 µM
Procedure, shortened: as §1

COc1ccc(/C=C/C(N)=O)cc1OC
inactive: outcome (HACAT) | Potency (C33A) | Potency (CAOV3) | outcome (CASKI) | Potency (Es-2) | Potency (HeLa) | Potency (Hek293T) | Potency (JEG-3) | Potency (OV90) | Potency (PA-1) | Potency (SKOV3) | Potency (Tov-21-G) | Potency (Tov112D)

CC(C)NC(=O)c1ccc(C#Cc2ccncc2)cn1
inactive: outcome (HACAT) | Potency (C33A) | Potency (CAOV3) | outcome (CASKI) | Potency (Es-2) | Potency (HeLa) | Potency (Hek293T) | Potency (JEG-3) | Potency (OV90) | Potency (PA-1) | Potency (SKOV3) | Potency (Tov-21-G) | Potency (Tov112D)

C[C@@H]1O[C@@H](O[C@H]2[C@H](O[C@H]3[C@H](O[C@H]4CC[C@@]5(C)C(CC[C@]6(C)C5CC=C5[C@@H]7CC(C)(C)C[C@@H](O)[C@]7(C)CC[C@]56C)C4(C)C)O[C@H](C(=O)O)[C@@H](O)[C@@H]3O)O[C@H](C(=O)O)[C@H](O)[C@@H]2O)[C@H](O)[C@H](O)[C@H]1O (stereo partly drawn)
inactive: outcome (HACAT) inactive [at 9.27 µM] | activity change, negative = cytotoxicity (C33A) -4.31% [at 11.6 µM] | activity change, negative = cytotoxicity (CAOV3) -1.54% [at 11.6 µM] | activity change, negative = cytotoxicity (CASKI) 12.7% [at 11.6 µM] | activity change, negative = cytotoxicity (Es-2) -10.8% [at 11.6 µM] | activity change, negative = cytotoxicity (HeLa) 5.18% [at 11.6 µM] | activity change, negative = cytotoxicity (Hek293T) 6.67% [at 11.6 µM] | activity change, negative = cytotoxicity (JEG-3) -0.21% [at 11.6 µM] | activity change, negative = cytotoxicity (OV90) 9.77% [at 11.6 µM] | activity change, negative = cytotoxicity (PA-1) 12.6% [at 11.6 µM] | activity change, negative = cytotoxicity (SKOV3) 6.58% [at 11.6 µM] | activity change, negative = cytotoxicity (Tov-21-G) 9.44% [at 11.6 µM] | activity change, negative = cytotoxicity (Tov112D) 4.96% [at 11.6 µM]

C=C1CC23CC1CCC2C12OC(=O)C(C)(C(O)CC1O)C2C3C(=O)O (stereo not drawn)
inactive: outcome (HACAT) | Potency (C33A) | Potency (CAOV3) | outcome (CASKI) | Potency (Es-2) | Potency (HeLa) | Potency (Hek293T) | Potency (JEG-3) | Potency (OV90) | Potency (PA-1) | Potency (SKOV3) | Potency (Tov-21-G) | Potency (Tov112D)

CC1(C)C2CC[C@]3(C)C(C(=O)C=C4[C@H]5C[C@@](C)(C(=O)O)CC[C@]5(C)CC[C@]43C)[C@@]2(C)CC[C@@H]1O (stereo partly drawn)
inactive: outcome (HACAT) inactive [at 17.4 µM] | Potency (C33A) | Potency (CAOV3) | outcome (CASKI) | Potency (Es-2) | Potency (HeLa) | Potency (Hek293T) | Potency (JEG-3) | Potency (OV90) | Potency (PA-1) | Potency (SKOV3) | Potency (Tov-21-G) | Potency (Tov112D)

C[C@@H]1O[C@@H](O[C@H]2[C@H](O[C@H]3[C@H](O[C@H]4CC[C@@]5(C)C(CC[C@]6(C)C5CC=C5[C@@H]7CC(C)(C)C[C@@H](O)[C@]7(C)CC[C@]56C)[C@@]4(C)CO)O[C@H](C(=O)O)[C@@H](O)[C@@H]3O)O[C@H](C(=O)O)[C@H](O)[C@@H]2O)[C@H](O)[C@H](O)[C@H]1O (stereo partly drawn)
inactive: outcome (HACAT) inactive [at 9.27 µM] | activity change, negative = cytotoxicity (C33A) 8.86% [at 11.6 µM] | activity change, negative = cytotoxicity (CAOV3) -0.141% [at 11.6 µM] | activity change, negative = cytotoxicity (CASKI) 16.2% [at 11.6 µM] | activity change, negative = cytotoxicity (Es-2) -1.06% [at 11.6 µM] | activity change, negative = cytotoxicity (HeLa) 4.67% [at 11.6 µM] | activity change, negative = cytotoxicity (Hek293T) 5.2% [at 11.6 µM] | activity change, negative = cytotoxicity (JEG-3) 7.1% [at 11.6 µM] | activity change, negative = cytotoxicity (OV90) 2.01% [at 11.6 µM] | activity change, negative = cytotoxicity (PA-1) 0.484% [at 11.6 µM] | activity change, negative = cytotoxicity (SKOV3) 10.8% [at 11.6 µM] | activity change, negative = cytotoxicity (Tov-21-G) 13.2% [at 11.6 µM] | activity change, negative = cytotoxicity (Tov112D) 5.35% [at 11.6 µM]

CS(=O)(=O)c1ccccc1N1CCN(c2nc3c(c(=O)[nH]2)CSCC3)CC1
inactive: outcome (HACAT) | Potency (C33A) | Potency (CAOV3) | outcome (CASKI) | Potency (Es-2) | Potency (HeLa) | Potency (Hek293T) | Potency (JEG-3) | Potency (OV90) | Potency (PA-1) | Potency (SKOV3) | Potency (Tov-21-G) | Potency (Tov112D)

COc1ccc(CC(NC(C)=O)C(=O)O)cc1 (stereo not drawn)
inactive: outcome (HACAT) | Potency (C33A) | Potency (CAOV3) | outcome (CASKI) | Potency (Es-2) | Potency (HeLa) | Potency (Hek293T) | Potency (JEG-3) | Potency (OV90) | Potency (PA-1) | Potency (SKOV3) | Potency (Tov-21-G) | Potency (Tov112D)

COc1cnc(-n2cnc(C)n2)c2[nH]cc(C(=O)C(=O)N3CCN(C(=O)c4ccccc4)CC3)c12
inactive: outcome (HACAT) | Potency (C33A) | Potency (CAOV3) | outcome (CASKI) | Potency (Es-2) | Potency (HeLa) | Potency (Hek293T) | Potency (JEG-3) | Potency (OV90) | Potency (PA-1) | Potency (SKOV3) | Potency (Tov-21-G) | Potency (Tov112D)

COc1cc(O[C@@H]2O[C@H](CO[C@H]3OC[C@](O)(CO)[C@H]3O)[C@@H](O)[C@H](O)[C@H]2O)cc(OC)c1O
inactive: outcome (HACAT) inactive [at 17.4 µM] | Potency (C33A) | Potency (CAOV3) | outcome (CASKI) | Potency (Es-2) | Potency (HeLa) | Potency (Hek293T) | Potency (JEG-3) | Potency (OV90) | Potency (PA-1) | Potency (SKOV3) | Potency (Tov-21-G) | Potency (Tov112D)

C[C@@H]1O[C@@H](O[C@H]2[C@H](O)[C@@H](O[C@@H]3O[C@H](CO)[C@H](O)[C@H](O)[C@H]3O)[C@H](O[C@H]3CC[C@@]4(C)C(CC[C@]5(C)C4CC=C4[C@@H]6CC(C)(C)CC[C@]6(C(=O)O[C@@H]6O[C@H](CO)[C@@H](O)[C@H](O)[C@H]6O)CC[C@]45C)C3(C)C)O[C@@H]2C(=O)O)[C@H](O)[C@H](O)[C@H]1O (stereo partly drawn)
inactive: outcome (HACAT) inactive [at 9.27 µM] | activity change, negative = cytotoxicity (C33A) 1.15% [at 11.6 µM] | activity change, negative = cytotoxicity (CAOV3) -1.94% [at 11.6 µM] | activity change, negative = cytotoxicity (CASKI) -5.82% [at 11.6 µM] | activity change, negative = cytotoxicity (Es-2) 2.19% [at 11.6 µM] | activity change, negative = cytotoxicity (HeLa) 1.11% [at 11.6 µM] | activity change, negative = cytotoxicity (Hek293T) -2.99% [at 11.6 µM] | activity change, negative = cytotoxicity (JEG-3) -3.24% [at 11.6 µM] | activity change, negative = cytotoxicity (OV90) 5.7% [at 11.6 µM] | activity change, negative = cytotoxicity (PA-1) 7.27% [at 11.6 µM] | activity change, negative = cytotoxicity (SKOV3) -3.61% [at 11.6 µM] | activity change, negative = cytotoxicity (Tov-21-G) 8.52% [at 11.6 µM] | activity change, negative = cytotoxicity (Tov112D) 3% [at 11.6 µM]

Source: PubChem BioAssay (NCATS)
